Test systems include NCI-H23 lung; NCI-H226 lung; NCI-H322M lung; HOP-62 NSCLC; NCI-H460 lung; HOP-92 NSCLC; NCI-H522 lung; A549/ATCC NSCLC; 786-0 renal; COLO 205 colon; DU-145 prostate; K-562 leukemia; MALME-3M melanoma; MDA-MB-231 breast; RXF 393 renal; SF-268 CNS; SF-295 CNS; SF-539 CNS; UACC-257 melanoma; M14 melanoma.
Holding throughout (assay): NCI-60 one-dose screen, 48 h (100 = growth as untreated, 0 = no growth, -100 = all killed)
Holding throughout (conditions): 10 µM unless noted

Each structure is given as a SMILES string. The panel holds about 83,000 compounds, 20% with a hit somewhere; the sample as a whole holds those more often.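 Method: cells in 96-well plates; compound added at one concentration; 48 h incubation; percent growth measured; values under 10 scored active.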 Values without a mark were called inactive. The source made the active and inactive calls.

With `Cc1ccc(-c2csc(NC(=O)CCCCl)n2)cc1`, the growth in the experiment with NCI-H23 lung is 93.1%; in the experiment with NCI-H226 lung, 78.5%; in the experiment on NCI-H322M lung, 87.4%; in the experiment on HOP-62 NSCLC, 101%; in the experiment with NCI-H460 lung, 103%; with HOP-92 NSCLC, 74.8%. Also, the growth in the experiment with NCI-H522 lung is 83.5%; in the experiment on A549/ATCC NSCLC, 90.5%; in the experiment with 786-0 renal it was 87.3%; in the experiment on COLO 205 colon, 112%; in the experiment on DU-145 prostate, 99.9%; with K-562 leukemia, 74.6%. Besides, the growth in the experiment on MALME-3M melanoma is 94%; in the experiment with MDA-MB-231 breast, 95.8%; with RXF 393 renal, 105%; in the experiment on SF-268 CNS, 85.8%; in the experiment with SF-295 CNS, 83.5%; in the experiment on SF-539 CNS it was 96.3%. In addition, the growth in the experiment on UACC-257 melanoma and with M14 melanoma was 103% each time.

Regarding `COc1cccc(/C=C2\Oc3cc(OCCCN4CCCC4)ccc3C2=O)c1`, the growth with NCI-H23 lung is 88%; with NCI-H226 lung, 95.4%; in the experiment on NCI-H322M lung, 88.2%; in the experiment with HOP-62 NSCLC it was 98.1%; with NCI-H460 lung, 78.4%; in the experiment on HOP-92 NSCLC, 74.1%. Besides, the growth is 92.2% with NCI-H522 lung; 91% with A549/ATCC NSCLC; 74.4% in the experiment with 786-0 renal; 86.7% with COLO 205 colon; 94.7% in the experiment with DU-145 prostate; -35.5% (active) with K-562 leukemia. For the same molecule, the growth with MALME-3M melanoma was 98.9%; in the experiment with MDA-MB-231 breast, 76.7%; in the experiment on RXF 393 renal, 81%; with SF-268 CNS it was 88.3%; in the experiment on SF-295 CNS, 91.1%; with SF-539 CNS it was 76.1%. In addition, the growth with UACC-257 melanoma is 102%; in the experiment with M14 melanoma, 65.9%.

As to `CCOC(=O)c1ccc2c(c1)nc(-c1ccc(OCc3ccccc3)c(OC)c1)n2-c1cc(C(C)(C)C)[nH]n1`, the growth in the experiment with NCI-H23 lung is 88.1%; in the experiment on NCI-H226 lung it was 91.6%; in the experiment on NCI-H322M lung, 92.8%; in the experiment on HOP-62 NSCLC, 91.4%; in the experiment with NCI-H460 lung it was 74.9%; in the experiment on HOP-92 NSCLC, 93.5%. Moreover, the growth in the experiment with NCI-H522 lung is 67.8%; in the experiment with A549/ATCC NSCLC, 59.3%; in the experiment on 786-0 renal it was 98.7%; in the experiment on COLO 205 colon, 67.4%; with DU-145 prostate, 89.9%; in the experiment on K-562 leukemia, 55.4%. Also, the growth in the experiment with MALME-3M melanoma was 99.2%; with MDA-MB-231 breast, 109%; with RXF 393 renal, 83.6%; in the experiment on SF-268 CNS it was 88.1%; with SF-295 CNS, 35.8%; with SF-539 CNS, 88.2%. Also, the growth in the experiment with UACC-257 melanoma is 101%; with M14 melanoma, 95.4%.

`Cc1nc2ncccc2nc1Nc1ccc(S(=O)(=O)Nc2cncs2)cc1`: the growth in the experiment with NCI-H23 lung is 85%; in the experiment with NCI-H226 lung, 92.5%; with NCI-H322M lung, 101%; in the experiment with HOP-62 NSCLC, 94%; in the experiment with NCI-H460 lung, 97.1%; in the experiment on HOP-92 NSCLC it was 65.4%. Also, the growth in the experiment with NCI-H522 lung is 103%; with A549/ATCC NSCLC, 103%; in the experiment with 786-0 renal it was 96.3%; in the experiment on COLO 205 colon, 98.9%; in the experiment with DU-145 prostate, 107%; in the experiment on K-562 leukemia it was 109%. In addition, the growth is 103% in the experiment on MALME-3M melanoma; 84% in the experiment on MDA-MB-231 breast; 112% in the experiment on RXF 393 renal; 98.2% in the experiment on SF-268 CNS; 107% in the experiment with SF-295 CNS; 106% in the experiment on SF-539 CNS. Besides, the growth in the experiment with UACC-257 melanoma is 101%; in the experiment with M14 melanoma it was 99.6%.

In the case of `O=C(Nc1ccncc1)C(=O)c1cn(S(=O)(=O)c2ccc(Br)cc2)c2ccccc12`, the growth with NCI-H23 lung is 46.9%; in the experiment with NCI-H226 lung, 77.8%; with NCI-H322M lung, 97.1%; with HOP-62 NSCLC, 44.7%; with NCI-H460 lung, 68.4%; in the experiment with HOP-92 NSCLC, 48.6%. The growth with NCI-H522 lung was 18.3%; with A549/ATCC NSCLC, 75.6%; in the experiment with 786-0 renal it was 54.9%; with COLO 205 colon, 103%; with DU-145 prostate, 62.6%; in the experiment with K-562 leukemia, 26.5%. The growth in the experiment with MALME-3M melanoma is 49.6%; with MDA-MB-231 breast it was 43%; in the experiment with RXF 393 renal it was 60.1%; in the experiment on SF-268 CNS, 52.2%; in the experiment on SF-295 CNS it was 29.6%; in the experiment on SF-539 CNS it was 43.8%. Also, the growth in the experiment on UACC-257 melanoma is 69.4%; with M14 melanoma it was 31.6%.

For the molecule `CN(C)CCOC(=O)Nc1ccccc1Cl`, the growth was 98.3% in the experiment with NCI-H23 lung; 106% in the experiment with NCI-H226 lung; 104% in the experiment on NCI-H322M lung; 101% in the experiment with HOP-62 NSCLC; 105% with NCI-H460 lung; 89.2% in the experiment on HOP-92 NSCLC. Besides, the growth with NCI-H522 lung was 106%; in the experiment on A549/ATCC NSCLC, 112%; in the experiment with 786-0 renal, 100%; in the experiment on COLO 205 colon, 113%; in the experiment on DU-145 prostate, 123%; in the experiment on K-562 leukemia, 111%. Further, the growth is 94.8% in the experiment with MALME-3M melanoma; 107% with MDA-MB-231 breast; 120% in the experiment on RXF 393 renal; 112% in the experiment with SF-268 CNS; 114% in the experiment on SF-295 CNS; 110% with SF-539 CNS. Further, the values for the growth with UACC-257 melanoma and in the experiment on M14 melanoma were 121% and 100%, respectively.

With `CCCCCCCCN(CCCCCCCC)CCCCCCNc1cc(OC)cc2cccnc12`, the growth in the experiment with NCI-H23 lung is 55.6%; in the experiment with NCI-H226 lung it was 100%; in the experiment on NCI-H322M lung, 88.5%; with HOP-62 NSCLC, 96.7%; with NCI-H460 lung, 92.8%; in the experiment on HOP-92 NSCLC, 62.6%. Moreover, the growth in the experiment on NCI-H522 lung is 92.1%; in the experiment with A549/ATCC NSCLC, 105%; in the experiment on 786-0 renal, 93.7%; in the experiment on COLO 205 colon, 33.3%; in the experiment on DU-145 prostate, 27.4%; in the experiment with K-562 leukemia it was 80.1%. Further, the growth was 61.7% in the experiment on MALME-3M melanoma; 52% with MDA-MB-231 breast; 108% in the experiment on RXF 393 renal; 83.4% in the experiment with SF-268 CNS; 109% in the experiment on SF-295 CNS; 111% with SF-539 CNS. In addition, the growth in the experiment on UACC-257 melanoma was 18.2%; in the experiment with M14 melanoma it was -1.6% (active).
